Results on 14 compounds are retold here after PubChem BioAssay (NCI).

This is part of a sample that, as a whole, favours compounds with a hit. Of some 83,000 tested, about 20% had one in any assay.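 Negative percent growth values reflect cell death: -40 means 40% of the cells present at the start died, and -100 means all died.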 A number with no mark means an inactive call. Calls of active or inactive are those of the source. How the source made its calls: active means growth percent below 10; inactive means the rest.

Among the test systems are SR leukemia; OVCAR-5 ovarian; OVCAR-4 ovarian; SK-OV-3 ovarian; IGROV1 ovarian; NCI/ADR-RES ovarian; RPMI-8226 leukemia; OVCAR-8 ovarian; OVCAR-3 ovarian; HS 578T breast.
What all share (experiment): NCI-60 one-dose screen, 48 h (100 = growth as untreated, 0 = no growth, -100 = all killed)
Holding throughout (conditions): 10 µM unless noted

Turning to `CCCCCC(=C/c1ccccc1)/C=N/N=C(N)N`, the growth was -2.56% (active) in the test on SR leukemia; 58.8% in the test with OVCAR-5 ovarian; 31.7% in the test on OVCAR-4 ovarian; 76.9% in the test on SK-OV-3 ovarian; -63.3% (active) in the test on IGROV1 ovarian; 41.7% with NCI/ADR-RES ovarian.
For the compound `CCCCCCCCC1OC1CCCCCCCC(=O)O` (stereo not drawn), the growth is 101% with SR leukemia; 98.4% in the test with RPMI-8226 leukemia; 101% in the test on OVCAR-8 ovarian; 115% in the test on OVCAR-4 ovarian; 95.3% in the test on SK-OV-3 ovarian; 108% in the test on OVCAR-3 ovarian. Moreover, the growth is 98.6% in the test with HS 578T breast and 104% in the test with NCI/ADR-RES ovarian.
Take `CC1C(=O)CCCC1=O`: the growth was 97.6% in the test with SR leukemia; 101% in the test on RPMI-8226 leukemia; 107% with OVCAR-8 ovarian; 108% in the test with SK-OV-3 ovarian; 102% with IGROV1 ovarian; 118% in the test on OVCAR-3 ovarian. Also, the growth in the test on NCI/ADR-RES ovarian was 113%.
Take `C[C@]12CC[C@H]3[C@@H](CC[C@H]4C[C@@H](O)CC[C@@]43C)[C@@H]1CC(=O)C2`: the growth in the test with SR leukemia is 89.8%; with OVCAR-8 ovarian, 95.3%; in the test on OVCAR-5 ovarian it was 94.8%; in the test on OVCAR-4 ovarian, 104%; in the test with SK-OV-3 ovarian it was 118%; in the test on IGROV1 ovarian, 103%. Besides, the growth is 112% in the test on OVCAR-3 ovarian and 106% in the test on NCI/ADR-RES ovarian.
In the case of `COc1cc(-c2nn(-c3ccc(NC(=O)c4cc(Cl)cc(Cl)c4)cc3)cc2-c2ccncc2)ccc1Cl`, the growth in the test with SR leukemia is 14.6%; in the test with OVCAR-8 ovarian, 96.9%; in the test with OVCAR-5 ovarian it was 95.7%; with OVCAR-4 ovarian it was 100%; in the test on SK-OV-3 ovarian it was 111%; in the test with IGROV1 ovarian, 116%. Further, the growth is 81% in the test on OVCAR-3 ovarian and 84.2% in the test with NCI/ADR-RES ovarian.
As for `O=C(/C=C1\C(=O)N(Cc2ccccc2)c2ccccc21)c1ccc(OCCN2CCCCC2)cc1`, the growth in the test on SR leukemia was -21.6% (active); in the test with RPMI-8226 leukemia it was -33.9% (active); with OVCAR-8 ovarian, 7.86% (active); with OVCAR-4 ovarian it was -22.3% (active); in the test on SK-OV-3 ovarian, 99.7%; in the test with IGROV1 ovarian, 6.02% (active). Further, the growth in the test on OVCAR-3 ovarian is -37% (active); in the test on HS 578T breast it was 77.7%; in the test with NCI/ADR-RES ovarian, 65.7%.
As to `CC#Cc1nc(Nc2cc(C)[nH]n2)c2ccccc2n1`, the growth in the test on SR leukemia is -5.19% [100 µM] (active); in the test with RPMI-8226 leukemia, -21.3% [100 µM] (active); with OVCAR-8 ovarian, 13.8% [100 µM]; in the test on OVCAR-4 ovarian, 20% [100 µM]; in the test with SK-OV-3 ovarian, 29.4% [100 µM]; with IGROV1 ovarian it was -46.7% [100 µM] (active). Further, the growth was -59% [100 µM] (active) with OVCAR-3 ovarian and 20.3% [100 µM] with NCI/ADR-RES ovarian.
Turning to `OC(c1ccccc1)(c1ccccc1)C(F)(F)F`, the growth with SR leukemia was 85.3%; with OVCAR-8 ovarian, 112%; with OVCAR-5 ovarian, 93.9%; with OVCAR-4 ovarian it was 122%; in the test on SK-OV-3 ovarian it was 103%; with NCI/ADR-RES ovarian it was 106%.
On to `O=C(/C(Br)=C/c1ccccc1)c1ccccc1`, for which the growth in the test on SR leukemia was -24.9% (active); in the test on OVCAR-8 ovarian it was -26.5% (active); in the test with OVCAR-5 ovarian it was 58.3%; in the test with OVCAR-4 ovarian, 25.7%; with SK-OV-3 ovarian, 105%; with IGROV1 ovarian, 27.5%. The growth with OVCAR-3 ovarian was -31.5% (active); with NCI/ADR-RES ovarian, -11% (active).
For `Cc1nc(NC(=S)Nc2ccc(F)cc2)sc1C(=O)NNC(=S)Nc1ccc(F)cc1`, the growth is 81.6% with SR leukemia; -16.8% (active) with RPMI-8226 leukemia; 87.4% with OVCAR-8 ovarian; 42.8% in the test with OVCAR-4 ovarian; 94% with SK-OV-3 ovarian; 51.7% with IGROV1 ovarian. The growth is 56.6% with OVCAR-3 ovarian, 72.4% in the test with HS 578T breast and 78.1% in the test with NCI/ADR-RES ovarian.
Consider `CC[C@H](Nc1ncnc2nc[nH]c12)c1nc2cccc(NCc3ccc(C(=O)NO)o3)c2c(=O)n1-c1ccccc1`, for which the growth with SR leukemia is 76.2%; with RPMI-8226 leukemia, 94.9%; with OVCAR-8 ovarian, 99.2%; in the test on OVCAR-4 ovarian, 97.3%; with SK-OV-3 ovarian, 110%; with IGROV1 ovarian it was 106%. Further, the growth in the test on OVCAR-3 ovarian is 97.6%; in the test on HS 578T breast, 84.7%; in the test on NCI/ADR-RES ovarian, 101%.
For `CN1NC(c2ccccc2)NN(C)C1=O`, the growth in the test on RPMI-8226 leukemia was 105%; in the test on OVCAR-8 ovarian, 103%; in the test with OVCAR-5 ovarian, 109%; with OVCAR-4 ovarian, 101%; in the test with SK-OV-3 ovarian it was 104%; in the test on IGROV1 ovarian it was 109%. Moreover, the growth in the test on OVCAR-3 ovarian was 112%; with HS 578T breast it was 113%; in the test on NCI/ADR-RES ovarian, 101%.
`CCCCCCCCCC(C)NC(=O)CCl` (stereo not drawn): the growth in the test on RPMI-8226 leukemia was 97.6%; with OVCAR-8 ovarian it was 88.3%; in the test with OVCAR-5 ovarian, 107%; in the test on OVCAR-4 ovarian, 89.4%; with SK-OV-3 ovarian it was 103%; in the test on IGROV1 ovarian, 25.6%. Besides, the values for the growth with OVCAR-3 ovarian, in the test with HS 578T breast and in the test on NCI/ADR-RES ovarian were 89.3%, 102% and 101%, respectively.
As to `Cc1ccc(C(=O)Nc2ccc(CN3CCN(C)CC3)c(C(F)(F)F)c2)cc1C#Cc1cnc(N)c2ccc(F)cc12`, the growth in the test with RPMI-8226 leukemia is -59.4% (active); in the test with OVCAR-8 ovarian it was -70.9% (active); in the test with OVCAR-5 ovarian it was -90.2% (active); with OVCAR-4 ovarian, -60.8% (active); in the test on SK-OV-3 ovarian, 1.66% (active); with IGROV1 ovarian, -82.9% (active). In addition, the values for the growth in the test on OVCAR-3 ovarian, in the test on HS 578T breast and in the test on NCI/ADR-RES ovarian were -83.3% (active), -30.2% (active) and -52.4% (active), respectively.
